PubChem BioAssay (NCI)
The panel holds about 83,000 compounds, 20% with a hit somewhere; the sample as a whole holds those more often.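 How to read the values: 0–100, growth inhibition (40 = 60% inhibited); 0, no net growth; -100 to 0, cell death (-40 = 40% of starting cells died; -100 = all dead).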 A number with no mark means an inactive call. Active and inactive are the calls of the source. How the source made its calls: active means growth percent below 10; inactive means the rest.

What was measured:
Experiment in all cases: NCI-60 one-dose screen, 48 h (100 = growth as untreated, 0 = no growth, -100 = all killed)
Settings in all cases: 10 µM unless noted
DU-145 prostate = system: DU-145 prostate
K-562 leukemia = system: K-562 leukemia
MALME-3M melanoma = system: MALME-3M melanoma
MDA-MB-231 breast = system: MDA-MB-231 breast
RXF 393 renal = system: RXF 393 renal
SF-268 CNS = system: SF-268 CNS
SF-295 CNS = system: SF-295 CNS
SF-539 CNS = system: SF-539 CNS
UACC-257 melanoma = system: UACC-257 melanoma
M14 melanoma = system: M14 melanoma
HCT-15 colon = system: HCT-15 colon
HT29 colon = system: HT29 colon
SNB-75 CNS = system: SNB-75 CNS
SNB-19 CNS = system: SNB-19 CNS
U251 CNS = system: U251 CNS
PC-3 prostate = system: PC-3 prostate
SK-MEL-5 melanoma = system: SK-MEL-5 melanoma
UACC-62 melanoma = system: UACC-62 melanoma
LOX IMVI melanoma = system: LOX IMVI melanoma
SK-MEL-28 melanoma = system: SK-MEL-28 melanoma

Compound | growth (DU-145 prostate) | growth (K-562 leukemia) | growth (MALME-3M melanoma) | growth (MDA-MB-231 breast) | growth (RXF 393 renal) | growth (SF-268 CNS) | growth (SF-295 CNS) | growth (SF-539 CNS) | growth (UACC-257 melanoma) | growth (M14 melanoma) | growth (HCT-15 colon) | growth (HT29 colon) | growth (SNB-75 CNS) | growth (SNB-19 CNS) | growth (U251 CNS) | growth (PC-3 prostate) | growth (SK-MEL-5 melanoma) | growth (UACC-62 melanoma) | growth (LOX IMVI melanoma) | growth (SK-MEL-28 melanoma)
CN(C)c1cc(NN=C(c2ccc(O)cc2)c2ccc(O)cc2)c([N+](=O)[O-])cc1[N+](=O)[O-] | 96.8% | 118% | 153% | 81.8% | 0.652% (active) | 81.5% | 79.3% | 74.9% | 25.1% | 48.2% | 46.4% | 114% | 98% | 67.7% | 70.8% | 87.8% | 26% | 71.7% | 43.7% | 81.5%
CCc1ccc(C2=C/C(=C/c3ccccc3)C(=O)N2CCc2ccc(S(N)(=O)=O)cc2)cc1 | 115% | 97.6% | 94.3% | 100% | 99.3% | 94% | 101% | 96.3% | 106% | 99.4% | 108% | 117% | 66.3% | 93.9% | 99.7% | 99.9% | 98.1% | 95.2% | 94.9% | 105%
CCOC(=O)c1c[nH]c2cc(OCC3CC3)c(OCC3CC3)cc2c1=O | 102% | 121% | 106% | 119% | 114% | 109% | 103% | 105% | 115% | 115% | 104% | 111% | 114% | 117% | 119% | 95.1% | 112% | 104% | 113% | 110%
CC(C)c1ccc(C(=O)Nc2sc3c(c2C#N)CCC(=O)C3)cc1 | 43.9% | 1.57% (active) | -41.2% (active) | -39.6% (active) | -38.5% (active) | 26.9% | -7.58% (active) | -48.4% (active) | -2.97% (active) | -6.52% (active) | -24.5% (active) | 8.34% (active) | -42.1% (active) | 11.4% | 15% | 1.47% (active) | -62.9% (active) | -27.8% (active) | 16.7% | 22.3%
C=C(CN=[N+]=[N-])[C@@H]1CC[C@]2(C)[C@H](CC[C@@H]3[C@H]4[C@H]5OC(=O)[C@@]4(CCC5(C)C)CC[C@]32C)[C@@]1(C)CCC#N | 98.2% [100 µM] | 45.6% [100 µM] | 90.1% [100 µM] | 48.9% [100 µM] | 108% [100 µM] | 92.9% [100 µM] | 96.7% [100 µM] | 88% [100 µM] | 77.2% [100 µM] | 69.1% [100 µM] | 87.6% [100 µM] | 61.7% [100 µM] | 89.6% [100 µM] | 90.5% [100 µM] | 79.6% [100 µM] | 45.3% [100 µM] | 41.5% [100 µM] | 57.7% [100 µM] | 69.3% [100 µM] | 98.4% [100 µM]
CC(C)(C)c1cc(C(=O)Nc2ccc(C(=O)NCCN)cc2)cc(C(C)(C)C)c1 | 40.5% | -42.5% (active) | 15.1% | -43.7% (active) | 19.5% | 57% | 36.4% | -52.8% (active) | 68.6% | -71% (active) | 76.6% | -21.7% (active) | 55.6% | 33.6% | -6.92% (active) | 25.9% | 23.8% | -71.8% (active) | -65.5% (active) | -64.4% (active)
Cc1ccc(-c2cc(-c3ccc(C)cc3)nc(N3CCN(CCNc4ccnc5cc(Cl)ccc45)CC3)n2)cc1 | 21.5% | 27.7% | -45.9% (active) | 18.6% | -14.5% (active) | 28.2% | 94.9% | 7.85% (active) | 40.8% | -2.46% (active) | 42.1% | 11.9% | -21.1% (active) | 38.7% | 35.7% | 44.6% | 38.5% | 12.2% | 6.97% (active) | 14.6%
